15 compounds from PubChem BioAssay (NCI) can be followed below.

The panel holds about 83,000 compounds, 20% with a hit somewhere; the sample as a whole holds those more often.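 Single-dose data. Exposure time 48 hours. Values below 10 considered active.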 Values without a mark were called inactive. Activity calls are given as the source filed them.

Among the test systems are NCI-H23 lung; NCI-H226 lung; NCI-H322M lung; HOP-62 NSCLC; NCI-H460 lung; HOP-92 NSCLC; NCI-H522 lung; A549/ATCC NSCLC; 786-0 renal; COLO 205 colon.
Common to all, as to test: NCI-60 one-dose screen, 48 h (100 = growth as untreated, 0 = no growth, -100 = all killed)
What all share (details): 10 µM unless noted

Regarding `CCC1(C2CCCC2)NC(=O)NC1=O` (stereo not given), the growth in the test with NCI-H23 lung is 93.5%; with NCI-H226 lung it was 101%; in the test on NCI-H322M lung, 106%; in the test with HOP-62 NSCLC, 115%; with NCI-H460 lung, 102%; in the test with HOP-92 NSCLC, 78.1%. Besides, the growth was 103% in the test on NCI-H522 lung, 104% with A549/ATCC NSCLC, 94.1% in the test on 786-0 renal and 108% in the test with COLO 205 colon.

In the case of `COc1ccc(Nc2nnc(SCc3ccccc3F)s2)cc1`, the growth in the test with NCI-H23 lung is 95.7%; with NCI-H226 lung, 87.2%; in the test with NCI-H322M lung, 116%; with HOP-62 NSCLC it was 103%; with NCI-H460 lung, 111%; in the test with HOP-92 NSCLC, 88.6%. Besides, the growth in the test on NCI-H522 lung is 75.4%; in the test on A549/ATCC NSCLC, 102%; in the test on 786-0 renal, 101%; in the test with COLO 205 colon it was 114%.

For the compound `Cc1ccc(S(=O)(=O)N/N=C\c2cc(Cl)ccc2O)cc1`, the growth is 96.8% in the test with NCI-H23 lung; 96.4% in the test on NCI-H226 lung; 114% in the test with NCI-H322M lung; 105% in the test on HOP-62 NSCLC; 93.7% with NCI-H460 lung; 72.9% in the test on HOP-92 NSCLC. Besides, the growth is 80.3% in the test on NCI-H522 lung, 82% in the test with A549/ATCC NSCLC, 74.5% in the test with 786-0 renal and 96.9% in the test on COLO 205 colon.

On to `O=C(NCCNc1cc(-c2cn(-c3ccccc3)nc2-c2cccc(O)c2)ccn1)Nc1ccccc1`, for which the growth in the test with NCI-H23 lung was 69.4%; in the test with NCI-H226 lung, 70.6%; with NCI-H322M lung, 95.3%; in the test on HOP-62 NSCLC, 63.7%; with NCI-H460 lung, 86.2%; in the test on HOP-92 NSCLC, 54.5%. The growth was 70.8% with NCI-H522 lung, 52.5% with A549/ATCC NSCLC, 71.4% in the test with 786-0 renal and 81.2% in the test with COLO 205 colon.

In the case of `O=C(Nc1cccc(Cl)c1)c1cc(N=Nc2ccc([N+](=O)[O-])cc2Cl)ccc1O`, the growth was 63% with NCI-H23 lung; 97% in the test with NCI-H226 lung; 94.2% in the test on NCI-H322M lung; 72.9% in the test with HOP-62 NSCLC; 39.6% with NCI-H460 lung; 28.3% with HOP-92 NSCLC. The growth was -16.5% (active) in the test on NCI-H522 lung, 67.8% in the test with A549/ATCC NSCLC, 59.1% in the test with 786-0 renal and 82.2% in the test with COLO 205 colon.

With `CC(=O)N1N=C(c2ccc(Nc3nc(Nc4ccc(F)cc4)nc(Nc4ccc(F)cc4)n3)cc2)CC1c1cccc([N+](=O)[O-])c1` (stereo not given), the growth with NCI-H23 lung is 78.9%; in the test on NCI-H226 lung, 101%; in the test on NCI-H322M lung it was 85.6%; in the test with HOP-62 NSCLC, 82%; in the test with NCI-H460 lung, 102%; with HOP-92 NSCLC, 71.2%. Moreover, the growth in the test with NCI-H522 lung is 77%; in the test on A549/ATCC NSCLC it was 91.1%; in the test with 786-0 renal it was 86.4%; in the test on COLO 205 colon, 84.9%.

For `Cc1ccc(/C=C/c2c(C(=O)/C=C/c3ccc(Cl)cc3)c(C)nc3ccccc23)cc1`, the growth with NCI-H23 lung was 2.79% (active); with NCI-H226 lung, -30.4% (active); in the test with NCI-H322M lung, 51.7%; in the test with HOP-62 NSCLC it was 3.89% (active); with NCI-H460 lung, -73.9% (active); in the test on HOP-92 NSCLC, 0.669% (active). Moreover, the growth is 5.16% (active) with NCI-H522 lung, 78.8% with A549/ATCC NSCLC, -17.5% (active) in the test with 786-0 renal and 6.99% (active) with COLO 205 colon.

Regarding `Cc1ccc(N2CCN(C(=S)c3cccs3)CC2)cc1`, the growth in the test on NCI-H23 lung was 104%; in the test with NCI-H226 lung it was 94.9%; in the test on NCI-H322M lung it was 107%; in the test on HOP-62 NSCLC, 105%; in the test on NCI-H460 lung, 109%; with HOP-92 NSCLC, 74.8%. Further, the growth in the test on NCI-H522 lung was 82.6%; in the test on A549/ATCC NSCLC, 92.5%; in the test with 786-0 renal it was 90.3%; in the test on COLO 205 colon, 112%.

Take `N#Cc1nc2c(S(=O)(=O)c3ccc(Cl)cc3)c(N)n(Nc3cccc(Cl)c3)c2nc1C#N`: the growth in the test with NCI-H23 lung was 44.7%; in the test with NCI-H226 lung, 85.2%; in the test on NCI-H322M lung, 30.8%; with HOP-62 NSCLC it was 40.2%; in the test on NCI-H460 lung, 65.7%; in the test on HOP-92 NSCLC it was -33.2% (active). The growth in the test with NCI-H522 lung was 57.3%; with A549/ATCC NSCLC, 43.3%; in the test with 786-0 renal it was 43.9%; with COLO 205 colon it was 72.5%.

For the compound `CCN(CC)CCCC(C)Nc1c2ccc(Cl)cc2nc2ccc(O)cc12` (stereo not given), the growth in the test on NCI-H23 lung was 46.2%; in the test with NCI-H226 lung, 39.4%; in the test with NCI-H322M lung, 38%; with HOP-62 NSCLC, 42.1%; in the test on NCI-H460 lung, 14.7%; in the test on HOP-92 NSCLC it was 50.3%. Moreover, the growth is 37% in the test on NCI-H522 lung, 24.4% in the test with A549/ATCC NSCLC, 22.3% with 786-0 renal and -16.4% (active) in the test on COLO 205 colon.

In the case of `COc1ccc(Cl)cc1NC(=O)C(Br)C(Br)C(=O)O` (stereo not given), the growth with NCI-H23 lung is 67%; in the test with NCI-H226 lung, 70.9%; in the test with NCI-H322M lung, 61.5%; in the test with HOP-62 NSCLC it was 56.6%; in the test on NCI-H460 lung, 111%; in the test with HOP-92 NSCLC, 53.5%. In addition, the growth in the test with NCI-H522 lung is -43.5% (active); with A549/ATCC NSCLC it was 115%; in the test with 786-0 renal, 102%; in the test on COLO 205 colon, 105%.

As for `COc1ccc2c(c1)O/C(=C/c1ccc(OCC(=O)c3ccccc3)cc1)C2=O`, the growth in the test with NCI-H23 lung was 98.1%; with NCI-H226 lung it was 104%; in the test with NCI-H322M lung, 97.2%; with HOP-62 NSCLC it was 93.6%; in the test on NCI-H460 lung it was 118%; with HOP-92 NSCLC it was 98.6%. The growth in the test on NCI-H522 lung was 94.5%; in the test on A549/ATCC NSCLC, 93.2%; in the test on 786-0 renal it was 101%; in the test with COLO 205 colon, 129%.

As to `COc1ccc(-c2nc3sccn3c2-c2cc(-c3cc(OC)c(OC)c(OC)c3)on2)cc1`, the growth in the test on NCI-H23 lung is 88.6%; with NCI-H226 lung, 116%; in the test with NCI-H322M lung, 102%; with HOP-62 NSCLC it was 106%; in the test with NCI-H460 lung, 78.3%; in the test with HOP-92 NSCLC, -17.4% (active). Besides, the growth in the test with NCI-H522 lung was 87.9%; in the test with A549/ATCC NSCLC, 104%; in the test with 786-0 renal, 96.6%; with COLO 205 colon, 94.2%.

As to `COc1cccc(-c2nn(-c3ccccc3)cc2-c2ccnc(NCCCNC(=O)c3cccc(C(F)(F)F)c3)c2)c1`, the growth in the test on NCI-H23 lung was 27.3%; with NCI-H226 lung, 13.3%; in the test with NCI-H322M lung, 75.3%; with HOP-62 NSCLC it was 48.3%; in the test on NCI-H460 lung, 23.4%; in the test with HOP-92 NSCLC, 9.4% (active). Also, the growth is 0.301% (active) with NCI-H522 lung, 8.6% (active) in the test on A549/ATCC NSCLC, 29.8% in the test with 786-0 renal and 9.99% (active) with COLO 205 colon.

Regarding `Cc1cccc(NC(=O)CSc2nc3ccccc3[nH]2)c1`, the growth was 94.6% in the test with NCI-H23 lung; 92% in the test with NCI-H226 lung; 97% in the test on NCI-H322M lung; 88.7% in the test on HOP-62 NSCLC; 105% in the test on NCI-H460 lung; 88.4% in the test on HOP-92 NSCLC. For the same compound, the growth is 90.9% in the test with NCI-H522 lung, 101% with A549/ATCC NSCLC, 103% in the test on 786-0 renal and 110% with COLO 205 colon.
